Data reported in PMC5540273 (PLoS ONE, 2017).

Columns and labels:
Conditions in all cases: concentration: 1 μM, replicates: in singlicate; n = 1
CDK3 = system: CDK3
CDK4-cyclinD1 = system: CDK4-cyclinD1
CDK4-cyclinD3 = system: CDK4-cyclinD3
CDK4 = system: CDK4
CDK5 = system: CDK5
CDK7 = system: CDK7
CDK8 = system: CDK8
CDK9 = system: CDK9
CDKL1 = system: CDKL1
CDKL2 = system: CDKL2
CDKL3 = system: CDKL3
CDKL5 = system: CDKL5
CHEK1 = system: CHEK1
CHEK2 = system: CHEK2
CIT = system: CIT
CLK1 = system: CLK1
CLK2 = system: CLK2
CLK3 = system: CLK3
CLK4 = system: CLK4
CSF1R-autoinhibited = system: CSF1R-autoinhibited
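Also: KINOMEscan kinase panel screen.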

Row | SMILES | %Inh (CDK3) [%] | %Inh (CDK4-cyclinD1) [%] | %Inh (CDK4-cyclinD3) [%] | %Inh (CDK4) [%] | %Inh (CDK5) [%] | %Inh (CDK7) [%] | %Inh (CDK8) [%] | %Inh (CDK9) [%] | %Inh (CDKL1) [%] | %Inh (CDKL2) [%] | %Inh (CDKL3) [%] | %Inh (CDKL5) [%] | %Inh (CHEK1) [%] | %Inh (CHEK2) [%] | %Inh (CIT) [%] | %Inh (CLK1) [%] | %Inh (CLK2) [%] | %Inh (CLK3) [%] | %Inh (CLK4) [%] | %Inh (CSF1R-autoinhibited) [%]
1 | CN1C(=O)C(Nc2cc(Cl)c(O)c(Cl)c2)=C(c2ccc(Cl)cc2)C1=O [SB-404321] | 0 | 0 | 0 | 23 | 4 | 0 | 41 | 0 | 0 | 7 | 0 | 0 | 0 | 0 | 38 | 22 | 0 | 0 | 0 | 0
2 | COc1cccc(C2=C(N(C)c3ccccc3)C(=O)NC2=O)c1 [SB-334865] | 12 | 2 | 8 | 0 | 0 | 0 | 6 | 39 | 0 | 23 | 0 | 0 | 0 | 0 | 6 | 15 | 0 | 0 | 13 | 0
3 | COc1cc(Nc2ccnc3ccc(C(F)(F)F)cc23)cc(OC)c1OC [GW577382] | 16 | 39 | 0 | 10 | 0 | 1 | 47 | 0 | 6 | 21 | 8 | 0 | 0 | 0 | 11 | 25 | 0 | 0 | 14 | 14
4 | FC(F)(F)c1ccc(-c2ncn(CCCN3CCOCC3)c2-c2ccncc2)cc1 [SB-217780] | 0 | 0 | 1 | 9 | 0 | 9 | 12 | 0 | 13 | 0 | 0 | 16 | 0 | 33 | 0 | 12 | 0 | 0 | 0 | 0
5 | COC(=O)c1c(-c2ccccc2)c2cc(Br)ccc2c(=O)n1Cc1ccc(S(C)(=O)=O)cc1 | 0 | 0 | 5 | 0 | 15 | 29 | 0 | 3 | 0 | 0 | 22 | 26 | 0 | 23 | 23 | 0 | 14 | 0 | 13 | 7
6 | CCC(=O)c1c(-c2ccccc2)c2cc(Cl)ccc2c(=O)n1Cc1cc(C(=O)NC2CC2)n(C)n1 | 0 | 3 | 0 | 0 | 0 | 12 | 14 | 11 | 0 | 3 | 0 | 6 | 0 | 6 | 7 | 0 | 0 | 0 | 0 | 0
7 | CCn1c(-c2ccoc2)nc2cnccc21 [SB-733887] | 23 | 5 | 29 | 0 | 0 | 60 | 33 | 0 | 0 | 16 | 0 | 0 | 17 | 24 | 19 | 26 | 0 | 0 | 3 | 15
8 | O=C(NCc1cccs1)c1cc(C(=O)c2c(Cl)cccc2Cl)c[nH]1 [GW823670] | 15 | 0 | 0 | 0 | 0 | 0 | 16 | 0 | 8 | 0 | 21 | 0 | 22 | 0 | 16 | 0 | 22 | 0 | 0 | 0
9 | OCCCNc1nccc(-c2c(-c3cccc(C(F)(F)F)c3)nn3cc(C(F)(F)F)ccc23)n1 [GW630813] | 1 | 0 | 0 | 29 | 0 | 0 | 15 | 0 | 0 | 7 | 0 | 11 | 0 | 1 | 0 | 9 | 0 | 0 | 16 | 32
10 | Nc1n[nH]c2nnc(-c3ccccc3)c(-c3ccccc3)c12 [GW554060] | 17 | 2 | 0 | 22 | 0 | 0 | 14 | 0 | 0 | 0 | 0 | 0 | 24 | 0 | 26 | 23 | 65 | 0 | 12 | 34
11 | CCc1nc(-c2cccc(C)c2)c(-c2ccncc2)s1 | 8 | 6 | 0 | 0 | 3 | 0 | 0 | 7 | 33 | 4 | 7 | 0 | 0 | 16 | 72 | 13 | 6 | 0 | 0 | 0
12 | Nc1nc(N)c2nc(-c3ccccc3)[nH]c2n1 [SKF-12778] | 1 | 20 | 0 | 0 | 5 | 7 | 23 | 0 | 0 | 2 | 2 | 4 | 0 | 0 | 17 | 36 | 11 | 13 | 32 | 0
13 | Cc1nn2c(=O)cc(N3CCOCC3)nc2n1Cc1cccc(Cl)c1Cl [GSK2342769] | 16 | 0 | 0 | 0 | 0 | 0 | 0 | 0 | 0 | 19 | 0 | 8 | 26 | 0 | 10 | 20 | 1 | 16 | 22 | 0
14 | CN(C)c1cc(-c2ccc3c(N)n[nH]c3c2)nc(N)n1 [GSK2219329] | 0 | 0 | 0 | 0 | 0 | 0 | 0 | 0 | 7 | 11 | 0 | 0 | 0 | 0 | 23 | 45 | 12 | 0 | 51 | 0
15 | Nc1ncnc2c1ncn2-c1cccc2ccccc12 [SKF-97184] | 0 | 0 | 0 | 13 | 0 | 22 | 38 | 1 | 33 | 0 | 26 | 3 | 0 | 17 | 35 | 0 | 3 | 6 | 0 | 33
16 | CCC(=O)c1c(-c2ccccc2)c2cc(Cl)ccc2c(=O)n1Cc1cc(S(C)(=O)=O)n(CC(N)=O)n1 | 0 | 0 | 0 | 0 | 0 | 2 | 0 | 0 | 23 | 0 | 16 | 0 | 0 | 0 | 11 | 0 | 7 | 0 | 63 | 0

Row | SMILES | %Inh (CDK3) [%] | %Inh (CDK4-cyclinD1) [%] | %Inh (CDK4-cyclinD3) [%] | %Inh (CDK4) [%] | %Inh (CDK5) [%] | %Inh (CDK7) [%] | %Inh (CDK8) [%] | %Inh (CDK9) [%] | %Inh (CDKL1) [%] | %Inh (CDKL2) [%] | %Inh (CDKL3) [%] | %Inh (CDKL5) [%] | %Inh (CHEK1) [%] | %Inh (CHEK2) [%] | %Inh (CIT) [%] | %Inh (CLK1) [%] | %Inh (CLK2) [%] | %Inh (CLK3) [%] | %Inh (CLK4) [%] | %Inh (CSF1R-autoinhibited) [%]
17 | Fc1cccc(CSc2nnc(-c3ccc4c(c3)CCO4)o2)c1 | 0 | 0 | 17 | 0 | 4 | 0 | 0 | 0 | 3 | 4 | 0 | 16 | 0 | 3 | 0 | 73 | 20 | 0 | 78 | 5
18 | Nc1ncnc2c1ncn2-c1cccc(F)c1 [SKF-97560] | 0 | 27 | 13 | 30 | 0 | 0 | 0 | 0 | 0 | 0 | 0 | 21 | 17 | 0 | 6 | 22 | 0 | 0 | 0 | 19
19 | CCC(=O)c1c(-c2ccccc2)c2cc(Cl)ccc2c(=O)n1Cc1ccc(C(=O)O)cc1 | 0 | 0 | 0 | 0 | 0 | 0 | 4 | 0 | 0 | 7 | 0 | 0 | 0 | 0 | 0 | 0 | 0 | 0 | 0 | 0
20 | Cc1ccccc1COc1cc(-n2cnc3cc(Cl)ccc32)sc1C(N)=O [GW813349] | 0 | 25 | 3 | 0 | 0 | 0 | 14 | 0 | 34 | 13 | 23 | 2 | 0 | 0 | 21 | 18 | 3 | 0 | 6 | 0
21 | Cc1cccc(-c2cc(-c3c[nH]nc3-c3ccccn3)ccn2)c1 [GW679395] | 9 | 0 | 0 | 0 | 0 | 0 | 4 | 0 | 0 | 14 | 0 | 0 | 0 | 0 | 45 | 18 | 2 | 0 | 6 | 0
22 | O=C(Nc1n[nH]c2nc(-c3ccccc3)c(Br)cc12)C1CC1 [SB-708998] | 0 | 0 | 0 | 10 | 10 | 1 | 0 | 0 | 0 | 30 | 0 | 0 | 15 | 0 | 19 | 17 | 0 | 0 | 21 | 0
23 | COc1ccc(-c2cc3c(C)nc(N)nc3n([C@H]3CC[C@H](OCCO)CC3)c2=O)cn1 | 0 | 0 | 0 | 0 | 19 | 14 | 0 | 4 | 10 | 0 | 29 | 0 | 0 | 12 | 0 | 0 | 0 | 0 | 0 | 12
24 | Cn1c(=O)c(F)c(Nc2ccc(I)cc2F)c2c(=O)n(OC[C@H](O)CO)cnc21 | 38 | 1 | 0 | 0 | 0 | 0 | 46 | 14 | 51 | 29 | 7 | 0 | 0 | 0 | 17 | 7 | 16 | 17 | 0 | 0
25 | C[C@@H]1CC[C@H](C(=O)NC2CCCCC2)CN1c1cc(-c2ccc3c(N)n[nH]c3c2)nc(N)n1 [GSK2291363] | 18 | 0 | 0 | 14 | 15 | 0 | 37 | 0 | 0 | 26 | 0 | 4 | 0 | 22 | 24 | 40 | 26 | 16 | 35 | 31
26 | CCS(=O)c1ccc(-c2coc3ccc(-c4nnc(C)o4)cc23)cc1 (centres unmarked) | 0 | 25 | 0 | 32 | 12 | 20 | 5 | 0 | 0 | 0 | 0 | 0 | 0 | 0 | 2 | 0 | 0 | 0 | 5 | 8
27 | O=C(Nc1n[nH]c2cc(-c3ccccc3F)ccc12)C1CC1 [SB-733371] | 7 | 0 | 0 | 0 | 0 | 0 | 0 | 0 | 11 | 79 | 14 | 0 | 0 | 13 | 7 | 2 | 0 | 14 | 0 | 0
28 | COc1cc2ncn(-c3cc(OCc4ccncc4Br)c(C(N)=O)s3)c2cc1OC [GW854278] | 5 | 13 | 0 | 0 | 0 | 0 | 15 | 0 | 14 | 0 | 0 | 0 | 0 | 10 | 3 | 10 | 38 | 0 | 0 | 0
29 | COc1cc(OC)cc(-c2cc3cnc(N)nc3nc2NC(=O)NC(C)(C)C)c1 | 14 | 0 | 8 | 0 | 0 | 31 | 0 | 0 | 0 | 0 | 2 | 0 | 0 | 10 | 0 | 30 | 0 | 0 | 7 | 0
30 | COc1cc2ncn(-c3cc(OCc4ccncc4)c(C(N)=O)s3)c2cc1OC [GSK336313] | 10 | 0 | 18 | 0 | 0 | 2 | 0 | 0 | 5 | 15 | 0 | 2 | 0 | 0 | 10 | 42 | 5 | 0 | 0 | 0
31 | CCC(=O)c1c(-c2ccccc2)c2cc(Cl)ccc2c(=O)n1Cc1cc(S(C)(=O)=O)n(CC(F)F)n1 | 0 | 0 | 0 | 0 | 0 | 0 | 0 | 2 | 0 | 0 | 2 | 8 | 13 | 0 | 0 | 8 | 0 | 0 | 0 | 0
